Results filed as inconclusive are left out. Active and inactive are the calls of the source. How the source made its calls, unless noted: active means hit-call score of the fitted dose curve at least 0.9, where 1 is the maximum; inactive means score below 0.9.

The nature of assay [1]: APR_HepG2_CellCycleArrest_24hr: Apredica 24-hour HepG2 Assay for Cell Cycle Arrest (AID 2282905).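 Further: cell cycle arrest scored as ratio of 2N to 4N nuclear DNA content.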 The following applies: imaging, actives raise or lower the signal. The procedure, abridged: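 After 24 h exposure at 0.39–200 uM in 0.5% DMSO, fixed cells received Hoechst 33342 staining. Imaging quantified per-nucleus DNA content; gain or loss fitted against DMSO controls.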

Assay [2] is described as follows: APR_HepG2_NuclearSize_24hr: Apredica 24-hour HepG2 Assay for Nuclear Size (AID 2282907). The note with it: high-content imaging, actives raise or lower the signal. An outline of the steps:
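Nuclear size from Hoechst 33342-stained, formaldehyde-fixed HepG2 nuclei imaged by high-content microscopy, after 24 h dosing at ten concentrations from 0.39 to 200 uM in 0.5% DMSO; gain or loss relative to DMSO baseline.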

Assay [3] can be described thus: APR_HepG2_CellLoss_24hr: Apredica 24-hour HepG2 Assay for Cell Loss (AID 2282908).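 On AC50: fit in both directions so a hit may be cell loss or gain.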 The following applies: high-content imaging. An outline of the steps:
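Nuclei stained with Hoechst 33342 after formaldehyde fixation (3.7%) were imaged at 20x to count cells. Exposure lasted 24 hr, at ten concentrations from 0.39 to 200 uM in duplicate, with 0.5% v/v DMSO. Fit bidirectional, relative to DMSO.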

A short description of assay [4]: APR_HepG2_MicrotubuleCSK_24hr: Apredica 24-hour HepG2 Assay for Microtubule CSK Stabilty (AID 2282909). The following applies: HepG2 microtubule cytoskeleton imaging, actives raise or lower the signal. An outline of the steps: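 Fixed HepG2 cells were stained for alpha-tubulin and imaged after 24 hr exposure to ten concentrations spanning 0.39–200 uM in 0.5% DMSO. Signal change was fitted in both directions relative to DMSO; taxol was the positive control.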

The nature of assay [5]: APR_HepG2_MitoticArrest_24hr: Apredica 24-hour HepG2 Assay for Mitotic Arrest (AID 2282910). The note with it: high-content imaging, actives raise or lower the signal. An outline of the steps: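 High-content imaging of fixed HepG2 cells labeled with Hoechst 33342 and anti-phospho-histone H3, after 24 h treatment. Ten concentrations 0.39 to 200 uM in duplicate, final DMSO 0.5%; changes fitted both directions relative to DMSO.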

Assay [6] can be described thus: APR_HepG2_MitoMembPot_24hr: Apredica 24-hour HepG2 Assay for Mitochondrial Membrane Potential (AID 2282911). The note with it: imaging, actives raise or lower the signal. The procedure, abridged: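 HepG2 human liver cells were exposed 24 hr to compounds at 0.39–200 uM (final DMSO 0.5% v/v) in duplicate. MitoTracker Red CMXRos (250 nM, 30 min) was loaded before formaldehyde fixation; fluorescence was imaged by ArrayScan HCS and fitted bidirectionally versus DMSO.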

Assay [7] in a line: APR_HepG2_MitoMass_24hr: Apredica 24-hour HepG2 Assay for Mitochondrial Mass (AID 2282912). The following applies: high-content imaging, actives raise or lower the signal. The procedure, abridged: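 Endpoint is MitoTracker Red CMXRos (250 nM, 30 min, pre-fixation) intensity from 20x high-content imaging, nuclei located by Hoechst. Human HepG2 cells received ten concentrations from 0.39 to 200 uM in 0.5% DMSO for 24 hr, duplicate wells. Bidirectional fit relative to DMSO.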

Assay [8] can be described thus: APR_HepG2_p53Act_24hr: Apredica 24-hour HepG2 Assay for p53 Activation (AID 2282913).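 Further: p53 protein immunofluorescence averaged per cell in HepG2 with Hoechst nuclei.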 The following applies: high-content imaging, actives raise or lower the signal. An outline of the steps: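 HepG2 cells exposed 24 hr to compounds at 0.39–200 uM (10 concentrations, duplicate), final DMSO 0.5% v/v. After formaldehyde fixation and Triton permeabilization, p53 was immunolabeled (sheep anti-p53, Cy5 secondary) with Hoechst 33342 nuclear counterstain, then imaged by high-content fluorescence microscopy.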

A short description of assay [9]: APR_HepG2_CellCycleArrest_72hr: Apredica 72-hour HepG2 Assay for Cell Cycle Arrest (AID 2282914). The following applies: high-content imaging, actives raise or lower the signal. The procedure, abridged:
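HepG2 cells were exposed to compounds at 0.39–200 uM (0.5% v/v DMSO final, duplicates) for 72 hr, fixed in 3.7% formaldehyde, permeabilized and stained with Hoechst 33342. Nuclear DNA content was quantified by high-content imaging; gain or loss of signal was fitted bidirectionally against DMSO.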

The nature of assay [10]: APR_HepG2_CellLoss_72hr: Apredica 72-hour HepG2 Assay for Cell Loss (AID 2282915). The note with it: high-content imaging. The procedure, abridged: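 Cell number comes from Hoechst 33342-labelled nuclei, imaged at 20x after 3.7% formaldehyde fixation. Dosing was 0.39–200 uM, ten concentrations in duplicate, 0.5% DMSO final, for 72 h. Bidirectional fit relative to DMSO baseline.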

Assay [11] can be described thus: APR_HepG2_CellCycleArrest_1hr: Apredica 1-hour HepG2 Assay for Cell Cycle Arrest (AID 2282666). The following applies: high-content imaging, actives raise or lower the signal. The procedure, abridged:
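Cell cycle arrest scored from nuclear DNA content (Hoechst 33342) using high-content imaging of fixed HepG2 cells after 1 h treatment across 0.39–200 uM, in duplicate. Gain or loss fitted relative to 0.5% DMSO.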

A short description of assay [12]: APR_HepG2_CellLoss_1hr: Apredica 1-hour HepG2 Assay for Cell Loss (AID 2282668).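 Further: curves fitted both ways against DMSO so gain or loss of cells counts.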 The following applies: high-content imaging. An outline of the steps:
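Cell number comes from high-content imaging of Hoechst-labelled nuclei in fixed HepG2 cells. Cells were exposed for 1 h to ten concentrations from 0.39 to 200 uM in 0.5% DMSO. Gain or loss was fitted against DMSO controls.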

Assay [13] can be described thus: APR_HepG2_MicrotubuleCSK_1hr: Apredica 1-hour HepG2 Assay for Microtubule CSK Stabilty (AID 2282669). The note with it: HepG2 microtubule cytoskeleton imaging, actives raise or lower the signal. An outline of the steps:
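Alpha-tubulin immunofluorescence, imaged by automated high-content microscopy with Hoechst nuclear segmentation, measured cytoskeletal change after 1 h dosing of HepG2 at 0.39–200 uM in 0.5% DMSO. Activity fitted in both directions relative to DMSO.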

Assay [14] can be described thus: APR_HepG2_NuclearSize_1hr: Apredica 1-hour HepG2 Assay for Nuclear Size (AID 2282670). The following applies: high-content imaging, actives raise or lower the signal. An outline of the steps: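 Nuclear size measured by high-content imaging of Hoechst 33342 nuclear stain after formaldehyde fixation; human HepG2 line exposed 1 hr to compounds at 0.39–200 uM in 0.5% DMSO, with bidirectional curve fitting relative to DMSO.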

A short description of assay [15]: APR_HepG2_MitoticArrest_1hr: Apredica 1-hour HepG2 Assay for Mitotic Arrest (AID 2282672). The note with it: high-content imaging, actives raise or lower the signal. The procedure, abridged: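 Ten-point concentration series (0.39 to 200 uM, duplicates, 0.5% v/v DMSO) applied to human HepG2 liver cells for 1 hr. High-content imaging of phospho-histone H3 and Hoechst-stained nuclei after fixation and permeabilization; DMSO-normalised bidirectional fit.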

Assay [16] is described as follows: APR_HepG2_P-H2AX_1hr: Apredica 1-hour HepG2 Assay for H2AX Phosphorylation (AID 2282673). The following applies: high-content imaging, actives raise or lower the signal. The procedure, abridged:
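Phospho-H2A.x immunofluorescence (1:200, FITC secondary) plus Hoechst nuclear stain, quantified by high-content imaging in HepG2 after 1 hr compound exposure. Ten concentrations, 0.39 to 200 uM, in duplicate with 0.5% DMSO; fit both directions against DMSO.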

A short description of assay [17]: APR_HepG2_MitoMass_1hr: Apredica 1-hour HepG2 Assay for Mitochondrial Mass (AID 2282674). The following applies: high-content imaging, actives raise or lower the signal. An outline of the steps: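 Mitochondrial mass is taken from MitoTracker Red CMXRos (250 nM, 30 min, pre-fixation) fluorescence imaged at 20x in HepG2 cells. Exposure lasted 1 hr across ten concentrations, 0.39 to 200 uM, 0.5% DMSO; DMSO baseline, bidirectional fitting.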

A short description of assay [18]: APR_HepG2_MitoMembPot_1hr: Apredica 1-hour HepG2 Assay for Mitochondrial Membrane Potential (AID 2282675). The note with it: imaging, actives raise or lower the signal. An outline of the steps: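 Mitochondrial membrane potential read as MitoTracker Red CMXRos intensity by automated imaging of fixed HepG2 cells. Dye at 250 nM for 30 min pre-fixation; compounds 0.39 to 200 uM for 1 hour, duplicate wells, 0.5% DMSO.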

Assay [19] in a line: APR_HepG2_StressKinase_1hr: Apredica 1-hour HepG2 Assay for Stress Kinase (AID 2282906). The note with it: HepG2 stress kinase (phospho-c-Jun) imaging, actives raise or lower the signal. An outline of the steps: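 High-content imaging of phospho-c-Jun immunostaining (with Hoechst nuclear identification) after a 1 h exposure of HepG2 cells to 10 concentrations from 0.39 to 200 uM, final DMSO 0.5%. Fitted bidirectionally against DMSO.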

Assay [20] can be described thus: ACEA_ER_80hr: ACEA Biosciences xCELLigence Real-Time Cell Analysis on Estrogen Receptor Agonism for Proliferation (AID 2282667; active means hit-call score of the fitted dose curve at least 0.9, where 1 is the maximum). The note with it: T47D proliferation, impedance (xCELLigence), 80 h. An outline of the steps: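 T47D human breast cells were seeded on electrode plates, monitored overnight, then exposed continuously to compounds in eight-point 1:4 dilutions from 100 uM (max 0.5% DMSO). Impedance-based growth was read at 80 h, fitted upward relative to DMSO.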

Take `CCC(C)(c1ccc(O)cc1)c1ccc(O)cc1`: the molecule was classed as inactive in [1], in assay [2], in [4] and in [9]. Moreover, the AC50 is 111 µM (active) in assay [3]; 106 µM (active) in [5]; 57.6 µM (active) in assay [6]; 127 µM (active) in assay [7]; 101 µM (active) in assay [8]; 108 µM (active) in assay [10].
For the molecule `Cc1ccccc1CO[C@@H]1C[C@@]2(C(C)C)CC[C@]1(C)O2`, the molecule was called inactive in assay [11], in [12], in [13], in assay [14], in assay [15] and in [16]. The outcome in [17], in assay [18], in assay [19], in [2], in [3] and in assay [4] was inactive. The molecule was classed as inactive in [5], in [6], in assay [7], in [9] and in assay [10]. Further, the AC50 in assay [1] is 79.8 µM (active).
`Cc1ccccc1O`: the result in assay [20], in assay [1], in [2], in assay [4], in [5] and in assay [6] was inactive. Besides, the result in assay [7], in assay [8], in assay [9] and in [10] was inactive.
Regarding `CCOC(=O)C(O)(c1ccc(Cl)cc1)c1ccc(Cl)cc1`, the AC50 in assay [1] is 54.1 µM (active); in [2], 72.9 µM (active); in assay [3], 72.3 µM (active); in [4] it was 89.7 µM (active); in assay [5], 70.5 µM (active); in [6], 7.9 µM (active). The half-maximal activity concentration (AC50) was 59.5 µM (active) in assay [7], 82.7 µM (active) in [8], 44.7 µM (active) in assay [9] and 69.6 µM (active) in assay [10].
On to `Sc1ccccc1`, for which the molecule was called inactive in assay [20].
`O=C(N[C@H]1CN2CCC1CC2)c1cc2ccoc2cn1`: the call in [20], in assay [1], in assay [2], in assay [4], in [5] and in [7] was inactive. Moreover, the outcome in assay [8], in assay [9] and in assay [10] was inactive. Further, in assay [6], the AC50 is 0.0336 µM (active).
Regarding `O=C(NC(=O)c1c(F)cccc1F)Nc1cc(Cl)c(OC(F)(F)C(F)F)c(Cl)c1`, the molecule was called inactive in [20], in [1], in assay [2], in assay [4], in assay [5] and in assay [6]. Further, the call in [7], in assay [8], in assay [9] and in [10] was inactive.
In the case of `ClC1=C(Cl)[C@]2(Cl)[C@@H]3[C@@H](Cl)[C@H]4O[C@H]4[C@@H]3C1(Cl)C2(Cl)Cl`, the outcome in [20], in [2], in assay [6] and in assay [7] was inactive. The half-maximal activity concentration (AC50) is 80.1 µM (active) in assay [1]; 82.1 µM (active) in assay [4]; 66.5 µM (active) in assay [5]; 87.7 µM (active) in assay [8]; 86.3 µM (active) in assay [9]; 75.4 µM (active) in assay [10].

Source of the values: PubChem BioAssay (EPA / NIEHS).
